These results are taken from PubChem BioAssay (NCI).

Among the test systems are HCT-15 colon; HT29 colon; SNB-19 CNS; U251 CNS; PC-3 prostate; SK-MEL-5 melanoma; UACC-62 melanoma; LOX IMVI melanoma; SK-MEL-28 melanoma; SNB-75 CNS.
Holding throughout (assay): NCI-60 one-dose screen, 48 h (100 = growth as untreated, 0 = no growth, -100 = all killed)
Holding throughout (conditions): 10 µM unless noted

About 83,000 compounds went through this panel and 20% of them were active in at least one assay; those are over-represented in the sample as a whole.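 Values shown are percent growth following 48 h exposure of cells in 96-well plates to a single concentration of compound; below 10 was considered active.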 Values without a mark were called inactive. Active and inactive are the calls of the source.

Turning to `N#C/C(=C\c1ccc(-c2cccc(Cl)c2)o1)C(=O)Nc1ncc(Cc2ccc(Cl)cc2)s1`, the growth with HCT-15 colon is 57.6%; in the experiment on HT29 colon, 70.5%; with SNB-19 CNS, 77.4%; in the experiment with U251 CNS, 16.9%; in the experiment on PC-3 prostate it was 39.5%; with SK-MEL-5 melanoma it was 89.9%. Besides, the values for the growth with UACC-62 melanoma, with LOX IMVI melanoma and with SK-MEL-28 melanoma were 43%, 52.5% and 66.8%, respectively.

Regarding `COC1C(O)CC(OC2CC(OC3CC(O[C@@H]4C(=O)c5c(cc6cc(OC7CC(OC8CC(O)C(O)C(C)O8)C(O)C(C)O7)c(C)c(O)c6c5O)CC4[C@H](OC)[C@@H](O)C(C)=O)OC(C)C3O)OC(C)C2O)OC1C` (some centres not stated), the growth in the experiment on HCT-15 colon is 28%; in the experiment on HT29 colon, -16.9% (active); in the experiment with SNB-19 CNS it was 16.4%; in the experiment on U251 CNS, 7.11% (active); in the experiment on PC-3 prostate, 16.9%; in the experiment on SK-MEL-5 melanoma, -65.2% (active). For the same compound, the growth in the experiment on UACC-62 melanoma is -20.9% (active); in the experiment on LOX IMVI melanoma, -25.2% (active); in the experiment with SK-MEL-28 melanoma, -13.9% (active).

Turning to `CCOC(=O)C(CCN(C)C)c1ccccc1` (configuration not stated), the growth in the experiment on HCT-15 colon is 105%; with HT29 colon, 92.1%; in the experiment on SNB-19 CNS it was 105%; in the experiment with U251 CNS it was 103%; in the experiment on PC-3 prostate, 86.6%; in the experiment with SK-MEL-5 melanoma it was 103%. Besides, the growth is 102% with UACC-62 melanoma, 98.3% in the experiment on LOX IMVI melanoma and 97.8% in the experiment on SK-MEL-28 melanoma.

In the case of `COC(=O)[C@@]12CC=C(C)[C@]3(C[C@H](c4ccoc4)OC3=O)[C@H]1C=C[C@@H](O)[C@@]2(O)C(=O)OC`, the growth in the experiment with HCT-15 colon is 108%; in the experiment on HT29 colon, 84.7%; in the experiment on SNB-19 CNS it was 105%; in the experiment on U251 CNS, 97.9%; with PC-3 prostate, 95.6%; in the experiment on SK-MEL-5 melanoma it was 107%. Also, the growth in the experiment with UACC-62 melanoma was 92.8%; with LOX IMVI melanoma, 97.5%; in the experiment on SK-MEL-28 melanoma it was 105%.

As for `c1cc(OCCN2CCCCCC2)ccc1CNc1ccc2nc(CCC3CCCCC3)[nH]c2c1`, the growth in the experiment with HCT-15 colon was 3.08% (active); in the experiment with HT29 colon, 8.15% (active); with SNB-19 CNS it was 79.5%; in the experiment on U251 CNS, 45.2%; in the experiment on PC-3 prostate, 50.5%; with SK-MEL-5 melanoma, -86.3% (active). Besides, the figures for the growth in the experiment with UACC-62 melanoma, with LOX IMVI melanoma and with SK-MEL-28 melanoma were 83.9%, -67.4% (active) and -8.14% (active), respectively.

Consider `COc1ccc2cc(-c3nc4ccc(C)cn4c3NCc3ccco3)c(=O)[nH]c2c1`, for which the growth in the experiment on HCT-15 colon was 75.8%; with HT29 colon, 79.9%; in the experiment with SNB-19 CNS, 34.6%; with U251 CNS, 75.1%; in the experiment with PC-3 prostate, 46.1%; with SK-MEL-5 melanoma, 56.9%. In addition, the growth in the experiment on UACC-62 melanoma is 46%; in the experiment on LOX IMVI melanoma, 75.8%; with SK-MEL-28 melanoma, 81.8%.

As for `CS(=O)/C(C#N)=C\C=C\c1cccc(Cl)c1` (configuration not stated), the growth in the experiment with HCT-15 colon is -6.41% (active); in the experiment on HT29 colon, 8.51% (active); in the experiment with SNB-19 CNS, 27.2%; in the experiment on U251 CNS it was 17.3%; with PC-3 prostate it was 30.6%; in the experiment with SK-MEL-5 melanoma it was 32.3%. The values for the growth in the experiment on UACC-62 melanoma, in the experiment with LOX IMVI melanoma and in the experiment on SK-MEL-28 melanoma were 0.315% (active), -53.2% (active) and 24.8%, respectively.

In the case of `c1cc(OCCN2CCCCC2)ccc1CNc1ccc2nc(CCC3CCCCC3)[nH]c2c1`, the growth was -13.9% (active) in the experiment with HCT-15 colon; 8.7% (active) in the experiment on HT29 colon; 62% with SNB-19 CNS; -11.8% (active) in the experiment with U251 CNS; 44.9% in the experiment on PC-3 prostate; -99.4% (active) in the experiment on SK-MEL-5 melanoma. Also, the growth in the experiment with UACC-62 melanoma is 53.5%; in the experiment on LOX IMVI melanoma, -82% (active); with SK-MEL-28 melanoma, -86.6% (active).

`CN(C)/C(N)=N/N=C(\c1ccccc1)c1ccccn1`: the growth is 90.5% in the experiment on HCT-15 colon; 110% in the experiment on HT29 colon; 106% with SNB-19 CNS; 96.7% in the experiment on U251 CNS; 81.5% with PC-3 prostate; 95.5% with SK-MEL-5 melanoma. Moreover, the values for the growth in the experiment with UACC-62 melanoma, in the experiment with LOX IMVI melanoma and in the experiment on SK-MEL-28 melanoma were 105%, 93% and 113%, respectively.

Turning to `COc1ccc(N/N=C/c2cn(-c3ccc(C(=O)O)cc3)nc2-c2cc3ccccc3oc2=O)cc1`, the growth in the experiment with HCT-15 colon was 30%; in the experiment with HT29 colon, 63.1%; in the experiment with SNB-19 CNS it was 75.9%; in the experiment with U251 CNS, 107%; in the experiment with PC-3 prostate, 63.5%; with UACC-62 melanoma it was 22.6%. In addition, the growth in the experiment on LOX IMVI melanoma is 25.7%; in the experiment on SK-MEL-28 melanoma, 69.5%.

As to `O=c1oc2c(cc1-c1ccccc1)c(=O)[nH]c1ccccc12`, the growth in the experiment with HCT-15 colon was 98.2%; with HT29 colon, 96.6%; in the experiment on SNB-19 CNS, 97.4%; in the experiment on U251 CNS, 93.4%; in the experiment on PC-3 prostate, 96.3%; with SK-MEL-5 melanoma, 99.4%. Moreover, the growth is 95.5% in the experiment with UACC-62 melanoma, 95.8% in the experiment on LOX IMVI melanoma and 99.7% in the experiment on SK-MEL-28 melanoma.

With `CC1(/C=C/c2ccc(-c3ccccc3)cc2)CCn2cnc3ncnc(c32)N1O` (configuration not stated), the growth in the experiment with HCT-15 colon is 21.5%; in the experiment with HT29 colon, 30%; in the experiment with SNB-19 CNS, 26.7%; in the experiment on U251 CNS, 24.7%; in the experiment on PC-3 prostate it was 42.4%; in the experiment on SK-MEL-5 melanoma it was -6.47% (active). The results for the growth in the experiment on UACC-62 melanoma, in the experiment on LOX IMVI melanoma and with SK-MEL-28 melanoma were 0.915% (active), 9.21% (active) and 29.7%, respectively.

On to `O=[N+]([O-])c1c(O)c(Cl)cc(Cl)c1Cl`, for which the growth in the experiment with HCT-15 colon was 99.8%; in the experiment on HT29 colon, 101%; with SNB-19 CNS, 101%; in the experiment with U251 CNS, 97.9%; in the experiment on PC-3 prostate it was 88%; with SK-MEL-5 melanoma, 98.3%. Further, the figures for the growth in the experiment on UACC-62 melanoma, in the experiment with LOX IMVI melanoma and with SK-MEL-28 melanoma were 100%, 94.2% and 109%, respectively.

In the case of `O=[N+]([O-])c1ccccc1Sc1ccccc1[N+](=O)[O-]`, the growth was 99.1% in the experiment on HCT-15 colon; 92% with HT29 colon; 106% in the experiment on SNB-19 CNS; 90.6% with U251 CNS; 87.5% in the experiment with PC-3 prostate; 97.3% in the experiment with SK-MEL-5 melanoma. For the same compound, the growth with UACC-62 melanoma was 100%; in the experiment on LOX IMVI melanoma it was 91.8%; with SK-MEL-28 melanoma, 109%.

As to `O=C(/C=C/c1ccccc1)N(C1CCCCC1)C1CCCCC1`, the growth in the experiment with HCT-15 colon was 86.3%; with HT29 colon it was 68.6%; in the experiment with SNB-19 CNS, 87.7%; in the experiment with PC-3 prostate it was 60.2%; with SK-MEL-5 melanoma it was 89.9%; with UACC-62 melanoma, 75%. Moreover, the growth in the experiment with LOX IMVI melanoma is 92.3%; in the experiment on SK-MEL-28 melanoma, 97.9%.

Consider `Cc1ccc(C(=O)c2ccc(CC(=O)N/N=C/c3cccc(O)c3O)n2C)cc1`, for which the growth with HCT-15 colon is 15.7%; in the experiment with HT29 colon, 86.7%; in the experiment with SNB-19 CNS, 46%; in the experiment on U251 CNS, 26%; with PC-3 prostate, 59.2%; in the experiment on SK-MEL-5 melanoma it was 34.6%. The growth in the experiment with UACC-62 melanoma is 39.1%; in the experiment on LOX IMVI melanoma, 17.3%; with SK-MEL-28 melanoma, 80%.

With `Nc1c(Cl)cc(/C=C2\C=Cc3ccccc32)cc1Cl`, the growth was 97.6% with HT29 colon; 86.1% in the experiment on SNB-75 CNS; 114% in the experiment with SNB-19 CNS; 108% in the experiment on U251 CNS; 90.6% in the experiment with PC-3 prostate; 105% in the experiment on SK-MEL-5 melanoma. The figures for the growth in the experiment on UACC-62 melanoma, in the experiment on LOX IMVI melanoma and in the experiment with SK-MEL-28 melanoma were 106%, 89.7% and 114%, respectively.

On to `COc1ccc(/C=C(\C(=O)NCc2cccnc2)S(=O)(=O)c2ccccc2)cc1OC`, for which the growth was 9.86% (active) in the experiment on HT29 colon; 54.2% in the experiment on SNB-75 CNS; 32.2% with U251 CNS; 36.5% in the experiment on PC-3 prostate; 64.6% with SK-MEL-5 melanoma; 34.9% in the experiment with UACC-62 melanoma. For the same compound, the growth in the experiment with LOX IMVI melanoma was 4.04% (active); in the experiment with SK-MEL-28 melanoma it was 34.6%.

For `CS(=O)(=O)Nc1cc(-c2ccc3ncnc(Nc4ccc5c(cnn5Cc5ccncc5)c4)c3c2)cnc1Cl`, the growth in the experiment on HT29 colon was 64.8%; in the experiment on SNB-19 CNS it was 60%; with U251 CNS, 52.7%; with PC-3 prostate, 57.7%; in the experiment with SK-MEL-5 melanoma it was 52.5%; in the experiment on UACC-62 melanoma, 32.5%. Further, the growth in the experiment on LOX IMVI melanoma was 22%; in the experiment with SK-MEL-28 melanoma, 32.5%.
